Source: PubChem BioAssay (National Center for Advancing Translational Sciences (NCATS))
The entries come from a sample that favours hits as a whole.
DT40 TDP1 no CPT = qHTS for Inhibitors of human tyrosyl-DNA phosphodiesterase 1 (TDP1): qHTS in cells in absence of CPT | DT40 Tdp1-/- hTDP1 cells, no CPT, ATP luminescence, 48 h | Potency, µM (highest dose often 46.2 µM), hits mostly inhibitors | hit rate 15% among 420,000 | AID 686978, 2013; also: nearly all actives have a fitted effect of over 55% in size
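Stably hTDP1-transfected Tdp1-null chicken DT40 cells were treated with library compounds minus camptothecin and grown for at least 48 hr at 37 °C, after which cellular ATP was quantified by luminescence.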
ALOX12 inh = Primary qHTS assay for inhibitors of human arachidonate 12S-lipoxygenase (ALOX12): Round 2; AID 1671190, 2021; Polyunsaturated fatty acid lipoxygenase ALOX12 (Homo sapiens), P18054; purified 12hLO, xylenol orange hydroperoxide absorbance; hit rate 1.1% among 580,000; Potency, µM (highest dose often 108 µM), hits mostly inhibitors
Target sequence (P18054 whole entry, looked up): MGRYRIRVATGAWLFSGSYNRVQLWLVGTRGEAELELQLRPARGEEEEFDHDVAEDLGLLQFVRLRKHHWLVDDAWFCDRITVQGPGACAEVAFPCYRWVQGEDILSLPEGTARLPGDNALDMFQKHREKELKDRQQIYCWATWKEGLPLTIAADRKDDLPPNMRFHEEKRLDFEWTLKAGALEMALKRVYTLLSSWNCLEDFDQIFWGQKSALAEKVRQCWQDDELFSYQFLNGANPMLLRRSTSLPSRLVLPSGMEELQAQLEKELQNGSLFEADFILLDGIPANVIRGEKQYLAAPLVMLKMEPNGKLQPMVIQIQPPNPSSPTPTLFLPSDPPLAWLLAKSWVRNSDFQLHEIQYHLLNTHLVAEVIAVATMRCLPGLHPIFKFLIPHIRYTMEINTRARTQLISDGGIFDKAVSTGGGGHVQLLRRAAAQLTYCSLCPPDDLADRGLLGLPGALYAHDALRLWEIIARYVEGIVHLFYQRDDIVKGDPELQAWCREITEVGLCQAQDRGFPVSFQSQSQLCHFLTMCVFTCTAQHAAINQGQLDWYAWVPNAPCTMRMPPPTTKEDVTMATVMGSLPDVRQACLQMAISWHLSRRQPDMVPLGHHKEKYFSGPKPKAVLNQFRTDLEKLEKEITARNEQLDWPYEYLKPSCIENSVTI
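Purified human 12hLO (150 nM final) in 25 mM Hepes, 0.01% Triton X-100, pH 7.0 was preincubated 15 min at room temperature with compound. Then 40 uM arachidonic acid was added, 30 min. Hydroperoxide was read by Fe-XO absorbance ratio 573/405 nm.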
HT1080 IDH1KD tx = qHTS for induction of synthetic lethality in tumor cells producing 2HG: qHTS for the HT-1080-IDH1KD cell line | HT-1080 IDH1 knockdown viability, ATP luminescence, 48 h | Potency, µM (series often up to 46.1 µM), actives largely listed as cytotoxic | hit rate 2% among 360,000 | AID 686971, 2013
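Viability of IDH1-knockdown HT-1080 fibrosarcoma cells was assessed by CellTiter-Glo after 48 h at 37 °C with titrated compound; concentration-effect curves were classified by fit quality and response size.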
TDP1 cell CPT = qHTS for Inhibitors of human tyrosyl-DNA phosphodiesterase 1 (TDP1): qHTS in cells in presence of CPT. chicken DT40 Tdp1-/-;hTDP1 cells + 20 nM CPT, ATP luminescence, 48 h. hit rate 12% among 420,000. Potency, µM (highest dose often 46.2 µM), actives largely listed as inhibitors. AID 686979, 2013; also: nearly all actives have a fitted effect of over 55% in size
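Cell growth measured by CellTiter-Glo luminescence after a minimum 48 h, 37 C compound exposure with 20 nM CPT in Tdp1-knockout DT40 cells stably expressing hTDP1, seeded 400/well; qHTS titration format.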
HT1080NT lethal = qHTS for induction of synthetic lethality in tumor cells producing 2HG: qHTS for the HT-1080-NT fibrosarcoma cell line; HT-1080-NT fibrosarcoma viability, CellTiter-Glo ATP luminescence, 48 h; Potency, µM (titrated, usually from 46.1 µM), actives largely listed as cytotoxic; hit rate 1.6% among 360,000;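 also: NT is the 2HG producing partner of a matched IDH1 knockdown line; nearly all actives have a fitted effect of over 55% in size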
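750 cells/well, RPMI + 5% FBS; 2 h settle, compound pin-transfer, 48 h at 37 degrees C. CellTiter-Glo 10 min RT, luminescence. Normalized to DMSO and media-only wells.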
IL-1B inflam inh = qHTS for Inhibitors of Inflammasome Signaling: IL-1-beta AlphaLISA Primary Screen; THP-1 LPS/ATP IL-1B secretion, AlphaLISA, 16 h; active compounds read low; activity change, % at 57.5 µM; hit rate 4.7% among 360,000; AID 743279, 2014; in the data active = activity change below about -50%; inconclusive = mostly about -30% to -49%
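Secreted IL-1B measured by AlphaLISA bead assay after 16 h compound exposure of THP-1 cells; compounds (final up to 57.5 uM) added 1 h before LPS (250 ng/mL) and ATP (1.25 mM) stimulation; lower signal means less secretion.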
Hits are given with their value; i = inactive; ? = inconclusive; nt = not tested or not shown; [ ] = dose if it differs, or a comment. Unless noted, calls follow the shape of the dose curve; as a rule, active = well fitted curve in the direction sought with a large enough effect; inconclusive = small, poorly fitted or top-dose-only effect, or another doubt; inactive = no such curve, though single readings can be large; an effect the other way counts as inactive or inconclusive.

SMILES	DT40 TDP1 no CPT	ALOX12 inh	HT1080 IDH1KD tx	TDP1 cell CPT	HT1080NT lethal	IL-1B inflam inh
Cc1ccccc1CNC(=O)CCS(=O)(=O)c1cc2c3c(c1)CCN3C(=O)CC2	i	i	nt	i	nt	nt
C[C@@H](C(=O)NCc1ccco1)N1C(=O)N2CCc3c([nH]c4ccccc34)[C@@]2(C)C1=O	?	i	i	?	i	i
CCc1cccc(C)c1NC(=S)NCC1CCN(c2ccc(OC)cc2)C1 (stereo not drawn)	20.6µM	?	?	20.6µM	?	-67.0
O=C(Nc1ccc(S(=O)(=O)N2CCCCC2)cc1)c1ccc(CN2CCc3ccccc3C2)cc1	4.6µM	i	?	10µM	?	i
CCC(CC)C1C(C#N)=C(N)Oc2n[nH]c(C)c21 (stereo not drawn)	16.4µM	i	11.2µM	18.4µM	11.2µM	-87.9
COc1ccc(C(=O)/C=C/c2ccc(OC)c(COc3ccccc3F)c2)cc1	?	i	i	25.9µM	i	-89.7
COc1ccc(C(=O)Nc2ccc(NC(=O)c3ccccc3)cc2)cc1S(=O)(=O)N1CCOCC1	?	?	?	i	i	i
CCCC[n+]1c(-c2ccc(Cl)cc2Cl)csc1Nc1ccccc1	21µM	i	i	?	i	i
CCOC(=O)c1c(NC(=O)CSc2ccccc2C(=O)O)sc(C)c1C	i	i	i	i	i	i
COc1cccc(/C=N/NC(=O)CNC(=O)CCc2ccccc2)c1O	?	i	21µM	?	?	i
CCOc1ccc(CCNC(=O)c2cnc3sc(N4CCC(C)CC4)nn3c2=O)cc1	i	i	nt	i	nt	nt
CCc1ccc(C(=O)Nc2c(NC3CCCCC3)c3ccccc3oc2=O)cc1	nt	i	nt	nt	nt	nt
CCOc1ccc(CC(=O)Nc2c(C(=O)Nc3ccccc3)oc3ccccc23)cc1OCC	?	i	i	?	i	i
Cc1noc(C)c1S(=O)(=O)N1CCC(C(=O)N2CCCC2c2nc(C3CCOCC3)no2)CC1 (stereo not drawn)	nt	i	nt	nt	nt	nt
CC(=O)c1ccc(NC(=O)Cn2ncc3c4ccccc4n(Cc4ccccc4)c3c2=O)cc1	i	i	nt	i	nt	nt
COc1ccc(-n2c(-c3ccc(Cl)cc3)c[n+]3c2CCc2ccccc2-3)cc1	2.3µM	i	8.2µM	2.9µM	23µM	-55
COc1cc(-c2c(C#N)c(N)nc3c2CCCC3)ccc1O	16µM	i	i	15µM	i	i
CCc1ocnc1C(=O)N1CCCC(c2[nH]ncc2-c2ccc(F)cc2)C1 (stereo not drawn)	nt	i	nt	nt	nt	nt
Cc1oc(-c2ccc(Cl)cc2)nc1CS(=O)CC(=O)N1CCN(c2cccc(C(F)(F)F)c2)CC1 (stereo not drawn)	20.6µM	i	nt	14.6µM	nt	nt
COc1ccc2[nH]c(=O)c(CCC(=O)NC(C)c3cn(C)nc3C)cc2c1 (stereo not drawn)	nt	i	nt	nt	nt	nt
Cc1ccc2c(C)nc(N/C(N)=N/S(=O)(=O)c3ccc([N+](=O)[O-])cc3)nc2c1	?	i	i	?	i	i
CCC(C)NC(=O)c1cc(-c2cccs2)nc2ccccc12 (stereo not drawn)	?	?	i	i	i	i
CC(=O)Nc1cccc(C(=O)NCc2nnc3ccc(-c4ccc(Cl)cc4)nn23)c1	nt	i	nt	nt	nt	nt
CCOC(=O)c1c(-c2ccccc2)csc1NC(=O)CSc1nncs1	16µM	i	i	23µM	i	i
CC(C)CNC(=O)C(=O)Nc1cccc2[nH]ccc12	nt	i	nt	nt	nt	nt
SMILES	DT40 TDP1 no CPT	ALOX12 inh	HT1080 IDH1KD tx	TDP1 cell CPT	HT1080NT lethal	IL-1B inflam inh
O=[N+]([O-])c1ccc(O)c(C=Nc2ccc3nc(-c4ccccc4)[nH]c3c2)c1	i	i	i	i	i	i
Cc1cccc2c(Nc3ccc4c(c3)OCO4)nc(CN3CCC(N4CCCCC4)CC3)nc12	21µM	i	nt	15µM	nt	nt
CCCc1cc(=O)[nH]c(SCC(=O)Nc2sc(C(N)=O)c(C)c2C(=O)OCCOC)n1	i	i	2.6µM	?	2.3µM	i
COc1ccc(Cl)cc1NC(=O)Nc1ccc(C(=O)N2CCCC2)cc1	?	i	?	?	?	-64
CNC(=O)COC(=O)c1c(C)c(-c2ccccc2)nc2ccccc12	nt	i	nt	nt	nt	nt
CC(=O)Nc1ccc(/C=C/c2ccnc3ccccc23)cc1	11.2µM	nt	nt	15.8µM	nt	nt
CC(C)c1ccc(/C=N/NC(=O)c2ccc(-n3cnnn3)cc2)cc1	12µM	i	?	?	?	i
O=C1C=C(c2n[nH]nc2-c2ccccc2)C[C@@H](c2ccc(F)cc2)C1	16.4µM	i	i	?	i	i
CN(CCC#N)c1ccc(C=C(C#N)c2cccc(C(F)(F)F)c2)cc1	23µM	nt	i	16µM	?	i
Cc1[nH]nc2c1C(c1ccc(F)cc1)C(C#N)=C(N)O2 (stereo not drawn)	i	i	i	i	i	i
CCOc1ccccc1CNC(=O)C(CC)n1nc(CC)n2c(cc3oc(C)cc32)c1=O (stereo not drawn)	nt	i	nt	nt	nt	nt
Cc1ccc(S(=O)(=O)NCCC(=O)Nc2nccs2)cc1	i	i	i	i	i	-64
COc1ccc(OC)c(S(=O)(=O)Nc2ccc(-c3ccc4nncn4n3)cc2)c1	2.1µM	?	16µM	2.1µM	23µM	i
CCOC(=O)c1c(NC(=O)CSc2c[nH]c3ccccc23)sc2c1CCC2	13µM	i	?	?	?	i
COC(=O)CNC(c1ccccc1)c1cc(Br)ccc1NC(=O)CCN1CCOCC1 (stereo not drawn)	1.6µM	40µM	?	2.6µM	i	-55
Cc1ccc(/C=C2\SC(=S)N(C3CCS(=O)(=O)C3)C2=O)cc1 (stereo not drawn)	15µM	i	i	?	i	i
COc1ccc(N2C(=O)C3(CCCCC3)C2C(=O)NCCc2c(C)noc2C)cc1 (stereo not drawn)	nt	i	nt	nt	nt	nt
CCCNS(=O)(=O)c1ccc2nc(NC(=O)c3ccc(F)cc3)sc2c1	21µM	?	nt	8.2µM	nt	nt
Cc1cc(/C=C(\C#N)C(=O)Nc2ccccc2)c(C)n1-c1cccnc1	?	i	i	?	i	-76.4
O=C(C1=NO[C@@H]2CN(c3ccc(F)c(Cl)c3)C[C@H]12)N1CCOCC1	nt	i	nt	nt	nt	nt
COc1ccc(/C=C/C(=O)N(c2ccccn2)C2CCCCC2)cc1OC	?	i	i	23.1µM	i	i
Cc1nn(-c2ccc(F)cc2)c(Cl)c1/C=C1\C(=O)Nc2ccccc21	8.2µM	i	5.17µM	6.51µM	?	i
COCc1cc(C)nc(SCC(=O)Nc2ccc(C)c(C)c2)c1C#N	i	i	i	i	i	i
CCCn1nc(C(=O)NC2CCCC2)c2ccccc2c1=O	?	i	i	i	i	i
COc1ccc(/C=N/NC(=S)Nc2ccccc2)cc1COc1cccc(C)c1C	?	i	i	?	i	i
CCN(Cc1ccccc1)C(=O)CC1CCCN(c2cnn(CC3CC3)c(=O)c2)C1 (stereo not drawn)	nt	i	nt	nt	nt	nt
